In PubChem BioAssay (NCATS):
Results filed as inconclusive are left out. Entries that show only a call come without a potency. The source holds several records for some structures; these can differ, active in one and inactive in another. Calls of active or inactive are those of the source. Calls follow the shape of the dose curve; as a rule, active = well fitted inhibition curve with a large enough effect; inconclusive = small, poorly fitted or top-dose-only effect; inactive = flat fitted curve, though single readings scatter.

These compounds were tested on ECU (assay: qHTS profiling for inhibitors of Plasmodium falciparum proliferation (AID 504749; also: nearly all actives have a fitted effect of over 60% in size)). Conditions: P. falciparum in erythrocytes, SYBR Green DNA, 72 h; series mostly up to 28.7 µM.
Outline: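 Each compound contacts P. falciparum-infected red blood cells for 72 h at 37 C; lysis buffer (Tris, EDTA, saponin, Triton X, SYBR Green I) is added and fluorescence measured next morning; values normalized to controls.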
Potency is read from the fitted curve at half-maximal effect.

Structure (SMILES) | Potency
CCCCC1C(=O)N(c2ccccc2)N(c2ccccc2)C1=O | 8.91 µM (active) and inactive
O=C1Nc2ccc(Cl)cc2C(C#CC2CC2)(C(F)(F)F)O1 (stereo unspecified) | inactive
CCCNC(=O)NS(=O)(=O)c1ccc(Cl)cc1 | inactive
CCN1CCC[C@H]1CNC(=O)c1cc(S(N)(=O)=O)ccc1OC | inactive
C[N+](C)(C)CCCCCC[N+](C)(C)C | inactive
O=c1[nH]cnc2c1ncn2[C@H]1CC[C@@H](CO)O1 | inactive
CCN(CC)CCNC(=O)c1ccc(N)cc1 | inactive
O=C(O)c1c(Cl)c(Cl)c(Cl)c(Cl)c1-c1c2cc(I)c(=O)c(I)c-2oc2c(I)c(O)c(I)cc12 | inactive
CCOC(=O)O[C@]1(C(=O)OCCl)CC[C@@H]2[C@H]3CCC4=CC(=O)C=C[C@]4(C)[C@@H]3[C@@H](O)C[C@@]21C | inactive
Clc1ccc(Cn2c(CN3CCCC3)nc3ccccc32)cc1 | inactive
CCN(CC)CCOC(=O)c1ccc(N)cc1 | inactive
